According to PubChem BioAssay (EPA / NIEHS):
Records with an inconclusive call do not appear. The source made the active and inactive calls. How the source made its calls, unless noted: active means hit-call score of the fitted dose curve at least 0.9, where 1 is the maximum; inconclusive means response in the unintended direction; inactive means score below 0.9.

Experiments:
[1] = CEETOX_H295R_ESTRADIOL_noMTC: CeeTox H295R High-throughput Steroidogenesis Assay for Estradiol, maximum tolerated concentration (MTC) filtered results only (AID 2283919; active means hit-call score of the fitted dose curve at least 0.9, where 1 is the maximum; inactive means score below 0.9); settings: actives raise or lower the signal
Outline: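 Readout: dansyl-derivatized estradiol quantified by LC-MS/MS in medium from H295R cells dosed 48 h (0.1% DMSO) following 48 h forskolin (10 uM) prestimulation. Gain or loss of signal fitted against DMSO; no MTC filtering applied.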

[2] = CEETOX_H295R_ESTRONE_noMTC: CeeTox H295R High-throughput Steroidogenesis Assay for Estrone, maximum tolerated concentration (MTC) filtered results only (AID 2283921; active means hit-call score of the fitted dose curve at least 0.9, where 1 is the maximum; inactive means score below 0.9); settings: actives raise or lower the signal
Outline: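 Estrone in spent medium, quantified by tandem MS following dansyl chloride derivatization, after 48 h chemical exposure (0.1% DMSO) of forskolin-prestimulated (10 uM, 48 h) H295R cells; concentrations not MTC-filtered, bidirectional fit against DMSO.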

[3] = CEETOX_H295R_TESTO_noMTC: CeeTox H295R High-throughput Steroidogenesis Assay for Testosterone (TESTO), maximum tolerated concentration (MTC) filtered results only (AID 2283924; active means hit-call score of the fitted dose curve at least 0.9, where 1 is the maximum; inactive means score below 0.9); settings: actives raise or lower the signal
Outline: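 Medium testosterone, measured by HPLC-MS/MS after liquid-liquid extraction, was fitted in both directions relative to DMSO without MTC filtering. Adrenal H295R cells received 48 h chemical exposure (0.1% DMSO final) after 48 h forskolin (10 uM) prestimulation; viability by MTT.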

[4] = biological target: PGR (gene 5241) (UniProt P06401); experiment: TOX21_PR_BLA_Followup_Antagonist_ratio: Tox21 HEK293 Progesterone Receptor (PR) Antagonism Beta-lactamase Follow-Up Assay, Ratio (AID 2283934);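 further: PR-UAS-bla HEK293T cells stimulated with 1 nM R5020 agonist for 16 hr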
Outline: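 Cells are plated, rested 6 hr, then dosed with test compound in DMSO and challenged with 1 nM promegestone. After 16 hr incubation, substrate loading for 2 h at room temperature precedes fluorescence reading; viability is measured in the same wells.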

[5] = TOX21_PR_BLA_Followup_Agonist_viability: Viability Assessment in the Tox21 HEK293 Progesterone Receptor (PR) Agonism Beta-lactamase Follow-Up Assay (AID 2283935);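 further: signal loss means lower viability so actives are cytotoxic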
Outline: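 Cells were plated in medium with 2% charcoal-stripped FBS and rested 6 hr. Compounds in DMSO were then added for 16 hr at 37C, followed by the FRET substrate step and CellTiter-Glo luminescence after 30 min.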

[6] = TOX21_PR_BLA_Followup_Antagonist_viability: Viability Assessment in the Tox21 HEK293 Progesterone Receptor (PR) Antagonism Beta-lactamase Follow-Up Assay (AID 2283936);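 further: cells exposed to compound with R5020 agonist for 16 h; hits lower the luminescence signal meaning cytotoxicity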
Outline: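 PR-UAS-bla HEK293T cells in medium with 2% charcoal-stripped FBS were treated with compounds plus R5020 for 16 hr at 37C. After the beta-lactamase read, CellTiter-Glo was added to the same wells and luminescence read after 30 min at room temperature.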

[7] = biological target: PGR (gene 5241) (UniProt P06401); experiment: TOX21_PR_LUC_Followup_Antagonist: Tox21 HEK293 Progesterone Receptor (PR) Antagonism Luciferase Follow-Up Assay (AID 2283938);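 further: curve fitted upward as signal gain over DMSO baseline despite antagonist label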
Outline: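 A follow-up to the PR bla screen using HEK293-PR-A-luc cells, multiplexed with cell viability to flag cytotoxicity. Reporter luminescence after 16 h compound exposure was analysed relative to DMSO.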

[8] = biological target: T1, Thyroid hormone receptor alpha (Rattus norvegicus) + Thyroid hormone receptor beta (Rattus norvegicus) (UniProt P18113+P63059); experiment: TOX21_TR_LUC_GH3_Agonist_Followup: Tox21 GH3 Thyroid Hormone Receptor Agonism Luciferase Follow-Up Assay (AID 2283939)
Outline: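 Agonist-mode confirmatory run: 15 concentrations (5 nM to 92 uM final) on GH3 rat pituitary cells, 24 h at 37C/5% CO2, T3 as positive control. Luminescence read with ONE-Glo after 30 min.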

[9] = biological target: THRA (gene 7067) (UniProt P10827); experiment: TOX21_TRA_COA_Agonist_Followup_ratio: Tox21 Thyroid Hormone Receptor alpha Agonism through Coactivator Recruitment Follow-Up Assay, Ratio (AID 2283948; active means hit-call score of the fitted dose curve at least 0.9, where 1 is the maximum; inactive means score below 0.9)
Outline: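 First, compound was incubated with 2.5 nM GST-TRα LBD in 0.10% BSA. Next, 200 nM fluorescein-SRC-2 and 2 nM Tb-anti-GST antibody were added. Finally, the 520:495 nm ratio was normalized to DMSO and T3 controls.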

[10] = biological target: THRB (gene 7068) (UniProt P10828); experiment: TOX21_TRB_COA_Agonist_Followup_ratio: Tox21 Thyroid Hormone Receptor beta Agonism through Coactivator Recruitment Follow-Up Assay, Ratio (AID 2283963; active means hit-call score of the fitted dose curve at least 0.9, where 1 is the maximum; inactive means score below 0.9)
Outline: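 Cell-free TR-FRET coactivator recruitment: GST-tagged TRβ LBD (5.0 nM) with 0.10% BSA incubated with compound, then fluorescein-SRC-2 peptide (200 nM) and Tb-anti-GST antibody (2 nM) added. 520:495 nm ratio normalized to DMSO (0%) and T3 (100%).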

[11] = biological target: Retinoic acid receptor RXR-alpha (Homo sapiens) (UniProt P19793); experiment: TOX21_TR_RXR_BLA_Agonist_Followup_ratio: Tox21 Thyroid Hormone Receptor beta Retinoid X Receptor alpha (RXRa) Agonism Beta-lactamase (BLA) Follow-Up Assay, Ratio (AID 2283968)
Outline: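 Cells were first allowed to attach for 5 h, after which compounds in DMSO were pinned at 11 concentrations and incubated 16 h at 37C. LiveBLAzer CCF4-AM substrate was then added for 2 h at room temperature before reading 460 and 530 nm fluorescence.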

[12] = biological target: T1, Thyroid hormone receptor alpha (Rattus norvegicus) + Thyroid hormone receptor beta (Rattus norvegicus); experiment: TOX21_TR_LUC_GH3_Antagonist_Followup: Tox21 GH3 Thyroid Hormone Receptor Antagonism Luciferase Follow-Up Assay (AID 2283942)
Outline: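 In a GH3 luciferase reporter line, test chemicals spanning 92 uM to 5nM final are co-incubated 24 h with 1.0 nM T3. Activity is expressed as relative luminescence units and analysed relative to DMSO.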

[13] = biological target: THRB (gene 7068) (UniProt P10828); experiment: TOX21_TRB_BLA_Antagonist_Followup_ratio: Tox21 Thyroid Hormone Receptor beta Antagonism Beta-lactamase (BLA) Follow-Up Assay, Ratio (AID 2283958)
Outline: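 Cells were plated and allowed to attach for 5 h, then dosed with compounds in DMSO at 11 concentrations for 18 h at 37C. Beta-lactamase reporter activity was measured via CCF4-AM FRET as the 460:530 nm ratio.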

[14] = TOX21_TRB_BLA_Antagonist_Followup_viability: Viability Assessment in the Tox21 Thyroid Hormone Receptor beta Antagonism Beta-lactamase (BLA) Follow-Up Assay (AID 2283961)
Outline: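 Cytotoxicity is measured in parallel with the antagonist-mode TRβ beta-lactamase screen, using ATP-coupled luciferase luminescence. Engineered HEK293T cells are treated for 18 h with 11-point compound series in triplicate.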

[15] = biological target: THRB (gene 7068) (UniProt P10828); experiment: TOX21_TRB_COA_Antagonist_Followup_ratio: Tox21 Thyroid Hormone Receptor beta Antagonism through Coactivator Recruitment Follow-Up Assay, Ratio (AID 2283967)
Outline: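 Coactivator (SRC-2) recruitment to purified GST-TRβ ligand-binding domain is monitored by terbium-to-fluorescein energy transfer, emission ratio 520:495 nm. DMSO wells define 0% and T3 wells 100% activity.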

THRB (gene 7068), sequence (P10828 whole entry, looked up, the tested form may be a part): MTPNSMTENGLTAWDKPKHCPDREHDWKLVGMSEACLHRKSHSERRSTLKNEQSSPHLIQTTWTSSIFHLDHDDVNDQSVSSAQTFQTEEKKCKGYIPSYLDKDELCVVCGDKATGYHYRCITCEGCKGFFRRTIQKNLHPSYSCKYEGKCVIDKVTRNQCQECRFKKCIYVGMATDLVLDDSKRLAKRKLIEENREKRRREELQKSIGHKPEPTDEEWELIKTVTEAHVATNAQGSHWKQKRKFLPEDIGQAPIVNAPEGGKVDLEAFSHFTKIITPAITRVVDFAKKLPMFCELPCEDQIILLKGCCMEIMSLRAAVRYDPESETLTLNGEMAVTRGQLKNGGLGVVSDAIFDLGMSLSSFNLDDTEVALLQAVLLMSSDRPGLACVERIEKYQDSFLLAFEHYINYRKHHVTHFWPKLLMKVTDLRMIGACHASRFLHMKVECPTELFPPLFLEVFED
PGR (gene 5241), sequence (P06401 whole entry, looked up): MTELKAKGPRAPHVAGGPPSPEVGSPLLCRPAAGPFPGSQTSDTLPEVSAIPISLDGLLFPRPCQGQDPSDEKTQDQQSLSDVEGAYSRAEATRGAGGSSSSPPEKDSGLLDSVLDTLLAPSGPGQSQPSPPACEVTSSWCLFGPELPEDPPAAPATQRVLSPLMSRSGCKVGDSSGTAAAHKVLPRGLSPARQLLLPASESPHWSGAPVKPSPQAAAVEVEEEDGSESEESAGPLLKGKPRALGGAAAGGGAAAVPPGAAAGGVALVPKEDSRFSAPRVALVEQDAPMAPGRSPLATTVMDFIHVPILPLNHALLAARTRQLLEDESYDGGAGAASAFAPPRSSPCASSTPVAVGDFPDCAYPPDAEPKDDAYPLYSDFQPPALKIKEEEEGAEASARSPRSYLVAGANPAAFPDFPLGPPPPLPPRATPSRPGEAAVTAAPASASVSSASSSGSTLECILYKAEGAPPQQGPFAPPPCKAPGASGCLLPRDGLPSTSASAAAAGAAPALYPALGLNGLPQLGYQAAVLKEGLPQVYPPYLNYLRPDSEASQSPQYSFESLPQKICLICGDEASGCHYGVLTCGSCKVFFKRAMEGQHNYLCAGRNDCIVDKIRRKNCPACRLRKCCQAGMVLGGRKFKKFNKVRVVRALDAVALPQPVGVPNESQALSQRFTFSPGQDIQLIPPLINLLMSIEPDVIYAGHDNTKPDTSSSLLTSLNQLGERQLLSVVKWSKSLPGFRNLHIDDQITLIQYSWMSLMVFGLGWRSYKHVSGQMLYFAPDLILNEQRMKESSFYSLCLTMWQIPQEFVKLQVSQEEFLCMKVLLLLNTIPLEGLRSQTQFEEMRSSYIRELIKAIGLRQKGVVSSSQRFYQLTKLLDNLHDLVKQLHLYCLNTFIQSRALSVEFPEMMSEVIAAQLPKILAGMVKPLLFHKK
THRA (gene 7067), sequence (P10827 whole entry, looked up, the tested form may be a part): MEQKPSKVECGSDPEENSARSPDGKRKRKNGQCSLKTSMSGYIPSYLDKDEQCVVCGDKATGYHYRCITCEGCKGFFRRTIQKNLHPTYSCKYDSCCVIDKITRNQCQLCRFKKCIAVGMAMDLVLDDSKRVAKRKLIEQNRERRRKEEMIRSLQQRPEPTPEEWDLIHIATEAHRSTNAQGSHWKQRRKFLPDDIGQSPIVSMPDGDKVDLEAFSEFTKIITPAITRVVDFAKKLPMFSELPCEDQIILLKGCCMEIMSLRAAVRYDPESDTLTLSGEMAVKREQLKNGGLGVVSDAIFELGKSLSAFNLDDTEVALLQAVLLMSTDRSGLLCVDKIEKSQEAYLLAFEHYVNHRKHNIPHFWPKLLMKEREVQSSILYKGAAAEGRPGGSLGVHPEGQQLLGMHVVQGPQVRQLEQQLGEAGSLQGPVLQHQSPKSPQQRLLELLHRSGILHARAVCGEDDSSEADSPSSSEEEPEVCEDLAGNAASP
Retinoic acid receptor RXR-alpha (Homo sapiens), sequence (P19793 whole entry, looked up): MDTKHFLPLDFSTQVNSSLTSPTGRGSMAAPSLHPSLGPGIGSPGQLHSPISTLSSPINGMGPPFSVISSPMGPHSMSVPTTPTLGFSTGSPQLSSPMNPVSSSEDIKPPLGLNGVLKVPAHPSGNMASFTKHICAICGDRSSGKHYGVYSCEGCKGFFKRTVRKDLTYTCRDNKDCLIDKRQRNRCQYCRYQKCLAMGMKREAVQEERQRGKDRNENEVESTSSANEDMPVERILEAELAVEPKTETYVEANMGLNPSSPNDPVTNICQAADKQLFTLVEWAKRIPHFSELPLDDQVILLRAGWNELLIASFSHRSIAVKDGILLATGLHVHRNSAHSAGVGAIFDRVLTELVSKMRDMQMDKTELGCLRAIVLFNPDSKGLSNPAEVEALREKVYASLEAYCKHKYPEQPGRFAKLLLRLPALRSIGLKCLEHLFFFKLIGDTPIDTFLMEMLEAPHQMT
T1 sequence (P63059 whole entry, looked up): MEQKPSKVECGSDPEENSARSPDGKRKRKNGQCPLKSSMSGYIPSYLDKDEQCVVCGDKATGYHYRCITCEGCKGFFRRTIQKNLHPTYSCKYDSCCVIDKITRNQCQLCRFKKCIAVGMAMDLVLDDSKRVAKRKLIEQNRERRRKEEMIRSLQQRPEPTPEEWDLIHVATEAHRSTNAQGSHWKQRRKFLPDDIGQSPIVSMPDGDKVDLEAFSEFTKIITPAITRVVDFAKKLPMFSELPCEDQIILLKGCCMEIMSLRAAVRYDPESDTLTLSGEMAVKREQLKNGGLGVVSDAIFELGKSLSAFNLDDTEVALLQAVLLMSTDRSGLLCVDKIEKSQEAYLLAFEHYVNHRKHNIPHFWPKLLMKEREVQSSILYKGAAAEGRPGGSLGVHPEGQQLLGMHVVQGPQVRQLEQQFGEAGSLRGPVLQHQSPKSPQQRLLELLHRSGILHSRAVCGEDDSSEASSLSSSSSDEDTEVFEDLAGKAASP
T1 sequence (P18113 whole entry, looked up): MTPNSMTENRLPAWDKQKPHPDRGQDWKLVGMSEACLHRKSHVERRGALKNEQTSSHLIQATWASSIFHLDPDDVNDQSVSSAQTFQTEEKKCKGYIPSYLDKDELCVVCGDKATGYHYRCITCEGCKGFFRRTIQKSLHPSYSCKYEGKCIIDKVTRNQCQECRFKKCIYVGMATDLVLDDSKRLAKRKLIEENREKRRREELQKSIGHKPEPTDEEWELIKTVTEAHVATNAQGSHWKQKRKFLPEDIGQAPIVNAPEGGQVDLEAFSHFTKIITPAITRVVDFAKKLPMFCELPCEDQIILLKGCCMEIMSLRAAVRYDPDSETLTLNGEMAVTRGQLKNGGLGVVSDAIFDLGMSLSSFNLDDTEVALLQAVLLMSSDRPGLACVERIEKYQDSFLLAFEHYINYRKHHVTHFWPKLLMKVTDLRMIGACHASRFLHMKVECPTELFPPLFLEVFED

## Nc1nc(=S)c2[nH]cnc2[nH]1
[1]
  outcome: inactive
[2]
  outcome: inactive
[3]
  AC50: 74.5 µM (active)

## NC(=Nc1ccccc1)Nc1ccccc1
[1]
  outcome: inactive
[2]
  outcome: inactive

## O=C(Oc1ccccc1)c1cccc(C(=O)Oc2ccccc2)c1
[3]
  outcome: inactive

## CC(=O)[C@@]1(O)CC[C@H]2[C@@H]3CCC4=CC(=O)CC[C@]4(C)[C@H]3CC[C@@]21C
[4]
  outcome: inactive
[5]
  outcome: inactive
[6]
  outcome: inactive
[7]
  outcome: inactive

## Cc1occc(=O)c1O
[8]
  outcome: inactive
[9]
  outcome: inactive
[10]
  outcome: inactive
[11]
  outcome: inactive

## Nc1nc(Cl)nc2c1ncn2[C@H]1C[C@H](O)[C@@H](CO)O1
[12]
  outcome: inactive
[13]
  outcome: inactive
[14]
  outcome: inactive
[15]
  outcome: inactive
